# Laboratory results published in PubChem BioAssay (NCATS).
# Results filed as inconclusive are left out. Where a call stands in place of a potency, no number is given. A number with no mark means an inactive call. Activity calls are given as the source filed them. The call rests on the fitted dose curve; in most records, active means well fitted inhibition curve with a large enough effect; inconclusive means small, poorly fitted or top-dose-only effect; inactive means flat fitted curve, though single readings scatter.
# How the values were obtained:
# [1] = tested on: Zika virus NS2B-NS3 protease (linked construct); experiment: Confirmatory screen NINDS AMC qHTS for Zika virus inhibitors (AID 1347152);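 further: AMC fluorescence gain from cleaved Bz-Nle-KRR-AMC substrate over 15 min; top concentration of the series differs between compounds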
# Summary of the method: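 Purified NS2B-NS3 protease with NS2B hydrophilic domain linked to NS3 protease domain by flexible linker, 1 nM final in 10 mM Tris-HCl pH 8.0, 0.01% Tween 20. Compounds preincubated 15 min, room temperature; Bz-Nle-KRR-AMC 10 microM (Km 18.3 µM); 15-min fluorescence change, 4-parameter Hill fit.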
# [2] = tested on: Zika virus NS2B-NS3 protease (unlinked complex); experiment: Confirmatory screen GU AMC qHTS for Zika virus inhibitors (AID 1347153)
# Summary of the method: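 Noncovalent NS2B hydrophilic domain/NS3 protease complex (25 nM) in 10 mM Tris-HCl pH 8.0, 0.01% Tween 20 was preincubated 15 min at room temperature with compounds. Then 10 µM AMC substrate (Km 18.3 µM) was added; fluorescence was read over 15 min and fitted to a 4-parameter Hill equation.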
# Further: nearly all actives have a fitted effect of over 70% in size.
smiles,measurement,setting,value
O=C(Nc1ccc(Oc2ccccc2)cc1)O[C@@H]1CO[C@H]2[C@@H]1OC[C@@H]2NS(=O)(=O)c1ccc2ccccc2c1,Potency,[1],inactive
same,Potency,[2],inactive
